# Data as given in PubChem BioAssay (NCATS).
# Inconclusive results are not listed. Where a call stands in place of a potency, no number is given. Activity calls are given as the source filed them. Unless noted, calls follow the shape of the dose curve; as a rule, active = well fitted curve in the direction sought with a large enough effect; inconclusive = small, poorly fitted or top-dose-only effect, or another doubt; inactive = no such curve, though single readings can be large; an effect the other way counts as inactive or inconclusive.
# Tests used:
# [1] = Confirmation and Secondary Assay for Modulators of Hemoglobin Beta Chain Splicing at IVS2 705 locus (AID 930);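 also: HeLa cells stably expressing the EGFP-705 splicing reporter; GFP fluorescence per well restored by corrected splicing of the IVS2-705 intron in EGFP; series mostly up to about 46 µM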
# Procedure, shortened: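 HeLa EGFP-705 reporter; 500 cells/well, o/n 37C 5% CO2; cpd 2 d; 488 ex/500-520 em laser scan; total peak GFP intensity/well. Ref: 500 nM […] antisense PNA.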
# [2] = Cell Viability - LYMP2-001 (AID 921); also: nearly all actives have a fitted effect of over 70% in size; also: potency is read from the fitted curve at half-maximal effect
# Procedure, shortened: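 CellTiter-Glo luminescence (intracellular ATP) after 24 hr compound exposure at 37 C, 2500 lymphoblastoid cells/well in complete medium. AC50 fitted with standard Hill equation; tetraoctylammonium bromide positive control.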
# [3] = MultiTox-Fluor Cytotoxicity Assay - LYMP1-001 - Dead Cells (AID 946);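 also: cells exposed to compound for 16 h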; also: potency is read from the fitted curve at half-maximal effect
# Procedure, shortened: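 In this qHTS, 15 uM tetraoctylammonium bromide defined 100% and DMSO defined basal activity. Lymphoblastoid cells (LYMP1-001, 2500 per well) received compound for 16 hr at 37 C before a fluorogenic dead-cell substrate readout at 485/520 nm.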
# [4] = MultiTox-Fluor Cytotoxicity Assay - LYMP1-001 - Live Cells (AID 947); also: potency is read from the fitted curve at half-maximal effect
# [5] = Cell Viability - LYMP1-002 - Assay at 16 hr (AID 948); also: potency is read from the fitted curve at half-maximal effect
# Procedure, shortened: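 LYMP1-002 human lymphoblastoid cells, 2500/well; 5 hr 37 C; cpd 16 hr 37 C; CellTiter-Glo 30 min RT; luminescence (ATP). Concentration-response, Hill-fit AC50. Pos ctrl tetraoctylammonium bromide.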
# [6] = target: Muscarinic acetylcholine receptor M1 (Rattus norvegicus) (UniProt P08482); experiment: qHTS Assay for Antagonists of Acetylcholine Muscarinic M1 Receptor: Measurement of IP-One Response (AID 944); also: nearly all actives have a fitted effect of over 75% in size; also: potency is read from the fitted curve at half-maximal effect
# Sequence of Muscarinic acetylcholine receptor M1 (Rattus norvegicus) (P08482 whole entry, looked up): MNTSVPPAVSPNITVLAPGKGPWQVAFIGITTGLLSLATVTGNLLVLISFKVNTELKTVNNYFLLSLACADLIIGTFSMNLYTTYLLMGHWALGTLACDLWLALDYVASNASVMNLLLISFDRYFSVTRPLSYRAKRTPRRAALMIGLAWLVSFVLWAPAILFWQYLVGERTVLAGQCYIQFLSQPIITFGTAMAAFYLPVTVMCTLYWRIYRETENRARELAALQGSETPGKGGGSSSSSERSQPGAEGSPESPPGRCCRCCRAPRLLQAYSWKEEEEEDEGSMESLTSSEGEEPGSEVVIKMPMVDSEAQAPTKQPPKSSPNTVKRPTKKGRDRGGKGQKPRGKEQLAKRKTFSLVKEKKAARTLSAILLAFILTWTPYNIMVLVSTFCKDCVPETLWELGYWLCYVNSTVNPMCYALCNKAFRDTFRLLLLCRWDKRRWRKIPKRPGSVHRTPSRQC
# Procedure, shortened: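 IP1 accumulation measured via TR-FRET between d2-IP1 and Eu-cryptate anti-IP1 antibody after carbachol (200 nM, EC80) stimulation for 30 min; rat M1-transfected CHO cells received compound 10 min before agonist.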
# [7] = target: Pyruvate kinase (Leishmania mexicana) (UniProt Q27686); experiment: qHTS Validation Assay for Inhibitors of Leishmania Mexicana Pyruvate Kinase (AID 945)
# Sequence of Pyruvate kinase (Leishmania mexicana) (Q27686 2-499 E452W): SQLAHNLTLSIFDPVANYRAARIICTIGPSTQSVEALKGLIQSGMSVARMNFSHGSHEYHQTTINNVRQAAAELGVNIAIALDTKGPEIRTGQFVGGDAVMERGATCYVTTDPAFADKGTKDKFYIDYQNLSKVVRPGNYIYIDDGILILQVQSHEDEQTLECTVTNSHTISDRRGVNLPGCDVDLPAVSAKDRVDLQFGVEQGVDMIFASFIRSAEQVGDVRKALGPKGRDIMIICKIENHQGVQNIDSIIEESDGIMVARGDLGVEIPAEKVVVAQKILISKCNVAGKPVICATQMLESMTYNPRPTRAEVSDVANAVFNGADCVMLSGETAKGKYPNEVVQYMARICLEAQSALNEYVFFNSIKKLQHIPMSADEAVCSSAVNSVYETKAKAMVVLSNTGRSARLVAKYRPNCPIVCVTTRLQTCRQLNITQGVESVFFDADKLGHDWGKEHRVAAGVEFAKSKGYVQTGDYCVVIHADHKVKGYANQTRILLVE
# Procedure, shortened: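 Substrate mix (0.5 mM PEP, 0.1 mM ADP, 7 mM MgCl2, 50 mM KCl, pH 7.2 imidazole) received compound by pin tool, then 0.2 nM LmPYK E451W. After 1 h at room temperature, PKLight was added and luminescence measured.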
# [8] = target: Pyruvate kinase PKM (Homo sapiens) (UniProt P14618); experiment: qHTS Assay for Activators of Human Muscle Pyruvate Kinase (AID 954; active = well fitted curve in the direction sought with a large enough effect, not every such curve was filed as active)
# Sequence of Pyruvate kinase PKM (Homo sapiens) (P14618 whole entry, looked up): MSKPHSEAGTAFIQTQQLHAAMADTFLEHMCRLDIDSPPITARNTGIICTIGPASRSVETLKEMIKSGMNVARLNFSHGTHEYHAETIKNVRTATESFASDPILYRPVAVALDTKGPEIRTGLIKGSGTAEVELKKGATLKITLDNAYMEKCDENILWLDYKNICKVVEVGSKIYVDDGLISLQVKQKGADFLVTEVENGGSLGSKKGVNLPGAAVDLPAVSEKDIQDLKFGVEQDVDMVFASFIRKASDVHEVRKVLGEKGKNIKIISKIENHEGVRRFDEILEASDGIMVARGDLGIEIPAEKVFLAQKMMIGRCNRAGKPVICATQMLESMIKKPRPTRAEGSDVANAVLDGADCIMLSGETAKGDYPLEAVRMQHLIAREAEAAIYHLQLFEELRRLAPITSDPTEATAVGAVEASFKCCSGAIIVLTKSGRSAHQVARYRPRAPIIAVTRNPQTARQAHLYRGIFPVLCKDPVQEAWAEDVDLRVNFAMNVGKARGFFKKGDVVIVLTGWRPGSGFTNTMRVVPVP
# Procedure, shortened: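 Screening used highly purified human pyruvate kinase M2 under submaximal activity, with PEP at its Km and ADP below Km. After an hour at room temperature, ATP was read by luciferase luminescence.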
# [9] = target: Muscarinic acetylcholine receptor M1 (Rattus norvegicus) (UniProt P08482); experiment: qHTS Assay for Antagonists of Acetylcholine Muscarinic M1 Receptor: Kinetic Measurement of Intracellular Calcium Response (AID 943); also: nearly all actives have a fitted effect of over 75% in size; also: potency is read from the fitted curve at half-maximal effect
# Procedure, shortened: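 Antagonism measured as reduction of carbachol-evoked (EC80, 100 nM final) calcium flux in rat M1-CHO cells after 10 min compound exposure. Fluo-4 signal read kinetically; ratio of maximal to basal fluorescence.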
# [10] = qHTS Assay for Identification of Small Molecule Antagonists for Thrombopoietin (TPO) Signaling Pathway (AID 918); conditions: TPO-dependent cell signaling reporter, antagonist mode; also: potency is read from the fitted curve at half-maximal effect; nearly all actives have a fitted effect of over 60% in size
# Procedure, shortened: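 Inhibition read as reduced luciferase luminescence after 24 h at 37 C in IL-3-deprived Ba/F3 cells carrying human TPO receptor and GPIIb-promoter reporter, stimulated with 26 pM TPO (final, its EC50) alongside compound.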
compound,measurement,setting,value
CC(NCCC(c1ccccc1)c1ccccc1)c1ccccc1 (centres undefined),outcome,[1],inactive
C1N2CN3CN1CN(C2)C3,outcome,[1],inactive
O=C(Oc1ccccc1)c1ccccc1O,Potency,[2],inactive
same,Potency,[3],inactive
same,Potency,[4],inactive
same,Potency,[5],inactive
Cc1ccc2c(Cl)cc(Cl)c(O)c2n1,outcome,[1],inactive
NC(N)=NCCCCN=C(N)N,outcome,[1],inactive
same,Potency,[6],10 µM (active)
same,outcome,[7],inactive
same,outcome,[8],inactive
CC(C)(C)c1ccc(O)c(O)c1,Potency,[2],31.6 µM (active)
same,Potency,[3],inactive
same,Potency,[4],inactive
Nc1ncnc2nc[nH]c12,outcome,[1],inactive
COc1ccccc1N1CCN(CCN2C(=O)CC3(CCCC3)CC2=O)CC1,outcome,[7],inactive
same,outcome,[8],inactive
O=C1NC(c2cccc([N+](=O)[O-])c2)=CCN1c1ccccc1O,Potency,[9],inactive
same,Potency,[6],inactive
same,outcome,[7],inactive
same,outcome,[8],inactive
O=C(c1ccccc1)c1ccccc1,Potency,[2],inactive
same,Potency,[3],inactive
same,Potency,[4],inactive
same,Potency,[5],inactive
CC(=O)OC/C=C(C)/C=C/C=C(C)/C=C/C1=C(C)CCCC1(C)C,outcome,[1],inactive
same,Potency,[4],inactive
same,Potency,[5],inactive
Nc1ccc(O)cc1,Potency,[5],50.1 µM (active)
Nc1c2ccccc2nc2ccccc12,Potency,[2],12.6 µM (active)
same,outcome,[1],inactive
same,Potency,[3],12.6 µM (active)
same,Potency,[4],inactive
same,Potency,[5],15.8 µM (active)
CCCCC(CC)COC(=O)c1ccccc1C(=O)O (centres undefined),Potency,[2],inactive
same,Potency,[3],inactive
same,Potency,[4],inactive
same,Potency,[5],inactive
COC(=O)c1c(Cl)c(Cl)c(C(=O)OC)c(Cl)c1Cl,outcome,[1],inactive
OCc1c[nH]c2ccccc12,Potency,[2],inactive
same,outcome,[1],inactive
same,Potency,[3],inactive
same,Potency,[4],inactive
same,Potency,[5],inactive
CC(C)N(CCC(=O)c1ccc2ccccc2c1)Cc1ccccc1,Potency,[10],2.51 µM (active)
same,Potency,[9],inactive
same,Potency,[6],inactive
same,outcome,[7],inactive
same,outcome,[8],inactive
O=C(NO)c1ccccc1,Potency,[2],inactive
same,Potency,[3],inactive
same,Potency,[4],inactive
same,Potency,[5],inactive
Cc1ccc(O)cc1,Potency,[2],inactive
same,outcome,[1],inactive
same,Potency,[3],inactive
same,Potency,[4],inactive
same,Potency,[5],inactive
CCN(CC)CCOc1ccc(/C(=C(\Cl)c2ccccc2)c2ccccc2)cc1,outcome,[1],inactive
Cc1cc(C(C)(C)C)c(O)c(C(C)(C)C)c1,Potency,[2],inactive
same,outcome,[1],inactive
same,Potency,[3],inactive
same,Potency,[4],inactive
same,Potency,[5],inactive
Brc1ccc([C@H]2CN3CCSC3=N2)cc1,Potency,[9],12.6 µM (active)
same,outcome,[7],inactive
same,outcome,[8],inactive
Brc1ccccc1-c1ccccc1,Potency,[2],inactive
same,Potency,[3],inactive
same,Potency,[4],inactive
same,Potency,[5],inactive
O=C(O)/C=C(\CC(=O)O)C(=O)O,outcome,[1],inactive
C1=CC2C3C=CC(C3)C2C1 (centres undefined),Potency,[2],inactive
same,Potency,[3],inactive
same,Potency,[4],inactive
same,Potency,[5],inactive
CN(C)c1cc2c(Nc3ccc4c(cnn4Cc4ccccc4)c3)ncnc2cn1,Potency,[6],11.2 µM (active)
same,outcome,[7],inactive
same,outcome,[8],inactive
CC(C)C(C)(C)C(C)(C)C(C)(C)S,Potency,[2],inactive
same,Potency,[3],inactive
same,Potency,[4],inactive
same,Potency,[5],inactive
CC(C)(c1ccc(O)cc1)c1ccc(O)cc1,Potency,[2],inactive
same,Potency,[3],inactive
same,Potency,[4],inactive
same,Potency,[5],inactive
COc1cc(C=O)ccc1O,Potency,[2],inactive
same,Potency,[3],inactive
same,Potency,[4],inactive
same,Potency,[5],inactive
C[N+](C)(C)CCO,outcome,[1],inactive
same,Potency,[6],inactive
same,outcome,[7],inactive
same,outcome,[8],inactive
Cn1cnc2c(NCc3ccccc3)nc(NCCO)nc21,Potency,[9],inactive
same,Potency,[6],inactive
same,outcome,[7],inactive
same,outcome,[8],inactive
Nc1cccc2c(N)cccc12,Potency,[2],inactive
same,Potency,[3],inactive
same,Potency,[5],inactive
CC(=O)OCC[N+](C)(C)C,outcome,[1],inactive
CCCCCCCCCCCCCCCC[n+]1ccccc1,Potency,[2],10 µM (active)
same,Potency,[3],10 µM (active)
same,Potency,[4],20 µM (active)
same,Potency,[5],25.1 µM (active)
c1ccc2occc2c1,Potency,[2],inactive
same,Potency,[3],inactive
same,Potency,[4],inactive
same,Potency,[5],inactive
O=[N+]([O-])c1ccc(-c2nc(-c3ccc(F)cc3)c(-c3ccncc3)[nH]2)cc1,Potency,[10],12.6 µM (active)
same,Potency,[9],inactive
same,outcome,[7],inactive
same,outcome,[8],inactive
Oc1ccccc1,Potency,[2],inactive
same,Potency,[3],inactive
same,Potency,[4],inactive
same,Potency,[5],inactive
CCOC(=O)NNc1nncc2ccccc12,outcome,[1],inactive
CCCC(=O)c1cc(O)c(O)cc1O,Potency,[2],inactive
same,Potency,[3],inactive
same,Potency,[4],inactive
same,Potency,[5],inactive
